Experimental data reported in PubChem BioAssay (NCATS).
Values joined by “and” are separate entries in the source; they are usually repeats but may differ in a detail not shown here. Equal entries are not always repeated. Inconclusive results are not listed. Active and inactive are the calls of the source. Unless noted, calls come from the whole dose curve; as a rule, active = well fitted curve in either direction with a large enough effect (not every such curve was filed as active); inconclusive = small, poorly fitted or top-dose-only effect, or another doubt; inactive = flat fitted curve, though single readings scatter.

What was measured:
[1] = AP1 Signaling Pathway (AID 357);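 note: ME-180 reporter cells stimulated with EGF at its EC50 level; % is set by controls: 0 for no effect and ±100 for the full control effect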
How it was run: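 First, ME-180 AP-1-bla cells were cultured overnight at 37 °C in low-serum Opti-MEM. Next, titrated compounds with EC50 EGF were incubated 5 hours. Finally, CCF4 was added for 2.5 hours and the 460/530 nm ratio recorded.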

[2] = molecular target: Cytochrome P450 1A2 (Homo sapiens) (UniProt P05177); test: p450-cyp1a2 (AID 410; calls by dose curve; note: potency is the fitted concentration of half-maximal effect;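 for activity change, negative = inhibition: -100% = full effect of reference inhibitor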)
Cytochrome P450 1A2 (Homo sapiens), sequence (P05177 whole entry, looked up): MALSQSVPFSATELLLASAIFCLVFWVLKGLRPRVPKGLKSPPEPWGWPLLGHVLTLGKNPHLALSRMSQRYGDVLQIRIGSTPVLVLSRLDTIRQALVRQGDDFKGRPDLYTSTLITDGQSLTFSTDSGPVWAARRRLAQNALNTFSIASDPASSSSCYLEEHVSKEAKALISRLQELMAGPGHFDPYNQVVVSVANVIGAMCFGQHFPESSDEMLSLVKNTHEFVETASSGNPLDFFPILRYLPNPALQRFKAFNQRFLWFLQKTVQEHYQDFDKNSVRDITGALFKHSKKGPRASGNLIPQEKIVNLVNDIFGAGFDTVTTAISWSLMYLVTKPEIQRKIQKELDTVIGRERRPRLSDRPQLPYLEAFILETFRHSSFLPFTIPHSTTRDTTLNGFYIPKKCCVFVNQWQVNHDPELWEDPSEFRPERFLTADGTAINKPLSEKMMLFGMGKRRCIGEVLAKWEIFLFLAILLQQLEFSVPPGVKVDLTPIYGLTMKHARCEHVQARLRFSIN
How it was run: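 20nM CYP1A2, 100uM Luciferin-ME (=Km), 100mM KPO4; cpd 10 min RT; +NADPH regen, 60 min RT; stop/detect 20 min; luminescence. Normalized to furafylline 57 uM = full inhibition.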

[3] = NFAT Signaling Pathway (AID 444); conditions: Jurkat NFAT-bla M1, carbachol, beta-lactamase ratio, 5 h;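 note: carbachol stimulus at about its EC50 of 1 µM final; % is set by controls: 0 for no effect and ±100 for the full control effect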
How it was run: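 Jurkat cells carrying an NFAT-driven β-lactamase reporter and co-transfected muscarinic M1 receptor were treated with compound plus carbachol (1 uM final, an EC50 level) for 5 h at 37 °C. CCF4 loading followed for 1 h at RT; 460/530 nm ratio gave %activity.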

[4] = Stat Signaling Pathway (AID 446); conditions: ME-180 (cervical carcinoma) SIE beta-lactamase reporter, IL-6 stimulated, 5 h;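 note: ME-180 cervical cancer cells given 40 pM IL-6 alongside compound; SIE-controlled beta-lactamase reporter measured as 460/530 nm FRET emission ratio; % is set by controls: 0 for no effect and ±100 for the full control effect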
How it was run: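 Compound effects on IL-6-induced STAT reporter activity were measured in ME-180 cells. After overnight culture, cells were co-treated with 40 pM IL-6 for 5 hrs before beta-lactamase substrate loading at room temperature.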

[5] = molecular target: Mitogen-activated protein kinase 10 (Mus musculus) (UniProt Q61831); test: JNK3 AlphaScreen Assay (AID 530);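 note: kinase came from lysate of stimulated human HepG2 cells; signal reports phosphorylation of biotinylated GST-cJun 1-79 at Ser73 with 10 µM ATP; % is set by controls: 0 for no effect and ±100 for the full control effect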
How it was run: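 Biotinylated GST-cJun(1-79) served as substrate for JNK3 in HepG2 lysates stimulated with IL-1beta and TNF-alpha. ATP was 10 uM final, pH 7.6. Ser73 phosphorylation was quantified by AlphaScreen (680 nm excitation).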

[6] = molecular target: Glucocorticoid receptor (Homo sapiens) (UniProt P04150); test: GR-GFP Redistribution (AID 450;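 active = compounds whose dose series gives a full or clear partial fitted curve of increased nuclear translocation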; note: potency is the fitted concentration of half-maximal effect); conditions: U2OS GR-GFP nuclear translocation, laser cytometry, 2 h
Glucocorticoid receptor (Homo sapiens), sequence (P04150 whole entry, looked up, the tested form may be a part): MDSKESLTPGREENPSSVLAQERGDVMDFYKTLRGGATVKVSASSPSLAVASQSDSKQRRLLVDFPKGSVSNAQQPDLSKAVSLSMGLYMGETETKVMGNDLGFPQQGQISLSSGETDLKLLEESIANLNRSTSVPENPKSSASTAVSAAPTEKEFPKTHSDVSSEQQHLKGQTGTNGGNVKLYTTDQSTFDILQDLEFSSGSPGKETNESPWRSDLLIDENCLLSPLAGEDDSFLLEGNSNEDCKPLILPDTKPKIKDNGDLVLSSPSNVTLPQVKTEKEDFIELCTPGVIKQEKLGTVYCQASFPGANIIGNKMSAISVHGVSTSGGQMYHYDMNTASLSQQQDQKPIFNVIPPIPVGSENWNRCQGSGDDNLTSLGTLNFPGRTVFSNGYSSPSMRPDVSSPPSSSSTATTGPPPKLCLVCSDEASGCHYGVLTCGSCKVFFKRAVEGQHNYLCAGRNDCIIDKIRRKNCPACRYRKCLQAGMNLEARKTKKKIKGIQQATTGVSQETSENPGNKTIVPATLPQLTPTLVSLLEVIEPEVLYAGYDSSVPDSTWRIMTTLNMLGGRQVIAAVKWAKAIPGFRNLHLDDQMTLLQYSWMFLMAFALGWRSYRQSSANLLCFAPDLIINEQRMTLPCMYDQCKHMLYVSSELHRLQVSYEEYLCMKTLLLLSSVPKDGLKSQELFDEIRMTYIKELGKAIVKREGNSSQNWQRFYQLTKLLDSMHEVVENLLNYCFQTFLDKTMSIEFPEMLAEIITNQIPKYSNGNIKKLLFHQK

[7] = molecular target: Glucocorticoid receptor (Homo sapiens) (UniProt P04150); test: GR-EFC Redistribution (AID 451; calls by dose curve; note: potency is the fitted concentration of half-maximal effect); conditions: CHO-K1 GR-EFC translocation, beta-gal luminescence, 2 h
How it was run: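 CHO-K1 cells stably expressing nuclear-localized β-gal enzyme acceptor and GR fused C-terminally to the enzyme donor fragment; ligand-driven nuclear translocation restores β-gal by complementation. Compounds titrated up to 46 uM final, 2 h at 37 °C; luminescence read.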

CCCN1CCC[C@@H]2Cc3nc(N)ncc3C[C@H]21
inactive: outcome [1] | Potency [2] | activity change, negative = inhibition ([3]; at 38 µM (top of the series)) -3.63% | activity, negative = inhibition ([4]; at 38 µM (top of the series)) -19.8% | outcome [5]

NN=C(N)N
inactive: outcome [1] | Potency [2] | activity change, negative = inhibition ([3]; at 38 µM (top of the series)) 2.99% and 1.19% | activity, negative = inhibition ([4]; at 38 µM (top of the series)) 13% and 15.8% | outcome [5]

O=[N+]([O-])c1cc([As](=O)(O)O)ccc1O
inactive: outcome [1] | Potency [2] | activity change, negative = inhibition ([3]; at 17.2 µM (top of the series)) -8.47% | activity, negative = inhibition ([4]; at 17.2 µM (top of the series)) 10.9% | Potency [6] > 20.6 µM | Potency [7] > 20.6 µM | outcome [5]

C=C1CC[C@@]2(O)[C@H]3Cc4ccc(O)c5c4[C@@]2(CCN3CC2CC2)[C@H]1O5
inactive: outcome [1] | activity change, negative = inhibition ([3]; at 17.2 µM (top of the series)) -9.27% | activity, negative = inhibition ([4]; at 17.2 µM (top of the series)) 2.91% | Potency [6] > 20.6 µM

CCn1cc(C(=O)O)c(=O)c2ccc(C)nc21
inactive: outcome [1] | activity change, negative = inhibition ([3]; at 17.2 µM (top of the series)) -8.77% and -6.5% | activity change, negative = inhibition ([3]; at 38 µM (top of the series)) 12.2% | activity, negative = inhibition ([4]; at 17.2 µM (top of the series)) 10.7% and -2.6% | activity, negative = inhibition ([4]; at 38 µM (top of the series)) -7% | outcome [5]

Cc1cccc(C)c1NC1=NCCCS1
inactive: outcome [1] | Potency [2] | activity change, negative = inhibition ([3]; at 38 µM (top of the series)) -14.8% | activity, negative = inhibition ([4]; at 17.2 µM (top of the series)) 3.23% | activity, negative = inhibition ([4]; at 38 µM (top of the series)) 9.43% | outcome [5]

NCC1(CC(=O)O)CCCCC1
inactive: outcome [1] | Potency [2] | activity change, negative = inhibition ([3]; at 17.2 µM (top of the series)) -5.52% and 10.6% | activity change, negative = inhibition ([3]; at 38 µM (top of the series)) 3.24% | activity, negative = inhibition ([4]; at 17.2 µM (top of the series)) -0.102% and 1.2% | activity, negative = inhibition ([4]; at 38 µM (top of the series)) -12.4% | Potency [6] > 46 µM and > 20.6 µM | Potency [7] > 46 µM and > 20.6 µM | outcome [5]

c1ccc(C2CC2)c(OCC2=NCCN2)c1
inactive: outcome [1] | activity, negative = inhibition ([4]; at 38 µM (top of the series)) -9.49% | Potency [6] > 46 µM | Potency [7] > 46 µM | outcome [5]
active: Potency [2] 15.8 µM and 25.1 µM

Nc1ccncc1
inactive: outcome [1] | Potency [2] | activity change, negative = inhibition ([3]; at 38 µM (top of the series)) -3.97% | activity, negative = inhibition ([4]; at 38 µM (top of the series)) 18.2% | outcome [5]

O=C1CC[C@@]2(O)[C@H]3Cc4ccc(O)c5c4[C@@]2(CCN3CC2CC2)[C@H]1O5
inactive: outcome [1] | activity change, negative = inhibition ([3]; at 17.2 µM (top of the series)) 1.18% | activity, negative = inhibition ([4]; at 17.2 µM (top of the series)) 2.9%
